The whole screen tested about 5,500 compounds, of which about 2,000 (36%) were called active. Inconclusive results (about 18%) are left out. No stated cut-off is given here; in the data, active means normalized growth mostly below about 0.91 (no sharp cut-off); inconclusive means no clear call, values can overlap the other calls; inactive means mostly above about 0.92. This is one part of the list.
Assay: chemical genetic growth profiling, strain panel (AID 1159580);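 further: tested at 20 µM; growth read once vehicle control cultures reached saturation at 30 °C; 1 = growth at the plate median or of vehicle wells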
Details: S. cerevisiae deletion strains, growth OD

Measured: normalized growth

O=C1NCN(c2ccccc2)C12CCN(CCCC(c1ccc(F)cc1)c1ccc(F)cc1)CC2
inactive: locus YAL013W, strain DEP1, stronger effect = lower value 1.01 | locus YAL040C, strain CLN3, stronger effect = lower value 0.995 | locus YCL061C, strain MRC1 (second series), stronger effect = lower value 1 | locus YDR150W, strain NUM1, stronger effect = lower value 0.987 | locus YDR363W, strain ESC2, stronger effect = lower value 0.992 | locus YER002W, strain NOP16, stronger effect = lower value 1.03 | locus YJR075W, strain HOC1, stronger effect = lower value 0.998 | locus YMR263W, strain SAP30, stronger effect = lower value 1 | locus YNL128W, strain TEP1, stronger effect = lower value 1.05 | locus YNL153C, strain GIM3, stronger effect = lower value 0.982 | locus YNL197C, strain WHI3, stronger effect = lower value 1.09 | locus YNL224C, strain SQS1, stronger effect = lower value 1.07 | locus YNL322C, strain KRE1, stronger effect = lower value 1 | locus YOR083W, strain WHI5 (second series), stronger effect = lower value 1.09 | locus YPL241C, strain CIN2, stronger effect = lower value 1

Source: PubChem BioAssay AID1159580 (chemical genetic matrix, 2015)
